From PubChem BioAssay (NCATS)
Inconclusive results are not listed. Where a call stands in place of a potency, no number is given. A number with no mark means an inactive call. Active and inactive are the calls of the source. The call rests on the fitted dose curve; in most records, active means well fitted inhibition curve with a large enough effect; inconclusive means small, poorly fitted or top-dose-only effect; inactive means no such curve, though single readings can be large or run the other way.

What was measured:
[1] = system: Zika virus NS2B-NS3 protease (unlinked complex); assay: Primary screen GU Rhodamine qHTS for Zika virus inhibitors: Unlinked NS2B-NS3 protease assay (AID 1347159); further: nearly all actives have a fitted effect of over 60% in size
Summary of the method: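 A qHTS format was used, with compound concentrations ranging up to 114 microM. Each compound was preincubated with 25 nM NS2B-NS3 protease, and the substrate was then added at 1.5 microM. Curves were fitted with a 4-parameter Hill model.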

[2] = system: Zika virus NS2B-NS3 protease (linked construct); assay: Primary screen NINDS Rhodamine qHTS for Zika virus inhibitors (AID 1347160); further: nearly all actives have a fitted effect of over 55% in size
Summary of the method: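 Kinetic fluorescence (Ex 480 nm, Em 540 nm) over 15 min with 1.5 microM Rhodamine110 peptide and 25 nM linked protease.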

Compound	Potency [1]	Potency [2]
Nc1cc(C(F)(F)F)c(-c2cc(N3CCOCC3)nc(N3CCOCC3)n2)cn1	inactive	inactive
NC(=O)c1c(OCc2c(F)cc(Br)cc2F)nsc1NC(=O)NCCCCN1CCCC1	inactive	inactive
O=C(Cc1ccc(-c2ccc(OCCN3CCOCC3)cc2)cn1)NCc1ccccc1	inactive	inactive
C=CC(=O)N1CCC[C@@H](n2nc(-c3ccc(Oc4ccccc4)cc3)c3c(N)ncnc32)C1	inactive	inactive
COc1ccc2c(OCc3nnc4ccc(-c5ccccc5)nn34)ccnc2c1	inactive	–
CC(C)c1cc(C(=O)N2Cc3ccc(CN4CCN(C)CC4)cc3C2)c(O)cc1O	inactive	inactive
CC(C)Nc1cc(C(F)(F)F)cc2nc(NC(=O)c3cccnc3)nn12	inactive	inactive
Nc1ncnc2c1c(-c1cccc(OCc3ccccc3)c1)cn2C1CC(CN2CCCC2)C1 (stereo not given)	inactive	inactive
Nc1ncnc2c1c(-c1cnc3[nH]ccc3c1)nn2C1CCCC1	inactive	inactive
Cc1nc(Nc2n[nH]c3c2CN(C(=O)N[C@H](CN(C)C)c2ccccc2)C3(C)C)c2sccc2n1	inactive	inactive
CC(C)(O)c1cc2nc(-c3cnc(N)nc3)nc(N3CCOCC3)c2s1	inactive	inactive
C=CCn1c(=O)c2cnc(Nc3ccc(N4CCN(C)CC4)cc3)nc2n1-c1cccc(C(C)(C)O)n1	inactive	inactive
Cn1c(CNc2ccc(C(=N)N)cc2)nc2cc(C(=O)N(CCC(=O)O)c3ccccn3)ccc21	inactive	inactive
Clc1cccc(-c2nnnn2Cc2cccnc2)c1Cl	inactive	inactive
Cc1c(CN2CCN(S(C)(=O)=O)CC2)sc2c(N3CCOCC3)nc(-c3cnc(N)nc3)nc12	inactive	inactive
CNC(=O)c1c(F)cccc1Nc1nc(Nc2cc3c(cc2OC)CCN3C(=O)CN(C)C)nc2[nH]ccc12	inactive	inactive
C[C@]1(CO)CN(c2cc(C(=O)Nc3ccc4c(c3)-c3c(c(C(N)=O)nn3-c3ccc(F)cc3)CC4)c(Cl)cn2)C[C@@]1(C)CO	inactive	inactive
O=C(c1ccc(Nc2nccc(-c3cc4ccccc4s3)n2)cc1)N1CCC(N2CCCC2)CC1	inactive	inactive
COc1ccc(-c2cc3c(C)nc(N)nc3n(C3CCC(OCCO)CC3)c2=O)cn1 (stereo not given)	inactive	inactive

Compound	Potency [1]	Potency [2]
Cn1cc(-c2ccncc2)c(-c2ccc(OCc3ccc4ccccc4n3)cc2)n1	inactive	inactive
COc1ccc(C(=O)CC2(O)C(=O)Nc3c(Cl)ccc(Cl)c32)cc1 (stereo not given)	inactive	inactive
CCn1nnc2c(N3CCOCC3)nc(-c3ccc(NC(=O)Nc4ccc(C(=O)N5CCN(C)CC5)cc4)cc3)nc21	inactive	inactive
Cc1cc(Nc2cc(CN3CCOCC3)c3nc(C)c(Cc4ccc(Cl)cc4F)n3n2)n[nH]1	inactive	inactive
CNc1nccc(-c2cccnc2Oc2cc(C(=O)Nc3cccc(C(F)(F)F)c3)ccc2C)n1	inactive	inactive
Nc1nc(Nc2ccc(S(N)(=O)=O)cc2)nn1C(=O)c1c(F)cccc1F	inactive	inactive
Clc1cccc(-n2nnnc2NCc2ccccc2Oc2ccccn2)c1Cl	inactive	inactive
NC1(Cc2ccc(Cl)cc2)CCN(c2ncnc3[nH]ccc23)CC1	inactive	inactive
Nc1ccccc1NC(=O)c1ccc(CNC(=O)OCc2cccnc2)cc1	inactive	inactive
CCN(CC)CCNC(=O)c1ccc2nc(-c3ccccc3)c(-c3ccc(CN4CCC(n5c(=O)[nH]c6ccccc65)CC4)cc3)nc2c1	inactive	inactive
Cc1[nH]nc2ccc(-c3cncc(OC[C@@H](N)Cc4ccccc4)c3)cc12	inactive	inactive
C=CC(=O)Nc1cccc(Oc2nc(Nc3ccc(N4CCN(C)CC4)cc3OC)ncc2Cl)c1	inactive	inactive
C[C@@H]1COC(Nc2ccc3ncnc(Nc4ccc(OCc5nccs5)c(Cl)c4)c3c2)=N1	inactive	inactive
CNC(=O)c1ccc(N2C(=S)N(c3cnc(C#N)c(C(F)(F)F)c3)C(=O)C23CCC3)cc1F	inactive	inactive
CC(O)C1C(=O)N2C(C(=O)O)=C(SC3CNC(C(=O)N(C)C)C3)C(C)C12 (stereo not given)	inactive	inactive
Cc1ccc(C(=O)Nc2ccc(CN3CCN(C)CC3)c(C(F)(F)F)c2)cc1C#Cc1cnc2cccnn12	inactive	inactive
CCCCOc1c(C(=O)c2c(F)cc(C)cc2F)cnc2n[nH]cc12	inactive	inactive
Nc1ccccc1NC(=O)c1ccc(CNc2nccc(-c3cccnc3)n2)cc1	inactive	inactive
CCCCCCCCCC(=O)N[C@@H](Cc1c[nH]c2ccccc12)C(=O)N[C@H](CC(N)=O)C(=O)N[C@@H](CC(=O)O)C(=O)N[C@@H]1C(=O)NCC(=O)N[C@@H](CCCN)C(=O)N[C@@H](CC(=O)O)C(=O)N[C@H](C)C(=O)N[C@@H](CC(=O)O)C(=O)NCC(=O)N[C@H](CO)C(=O)N[C@@H]([C@@H](C)CC(=O)O)C(=O)N[C@@H](CC(=O)c2ccccc2N)C(=O)O[C@@H]1C	inactive	inactive
